Several values for one entry are separate records, joined by “and”; a condition that tells them apart may be missing. Equal values may be shown once. Inconclusive results are not listed. Activity calls are given as the source filed them. Unless noted, calls follow the shape of the dose curve; as a rule, active = well fitted curve in the direction sought with a large enough effect; inconclusive = small, poorly fitted or top-dose-only effect, or another doubt; inactive = no such curve, though single readings can be large; an effect the other way counts as inactive or inconclusive.
Assays:
[1] = test system: WaGa; experiment: qHTS assay to identify novel small-molecules to repurpose for Merkel cell carcinoma treatment (AID 1296009); conditions: MCC and control cell lines, CellTiter-Glo viability, 72 h; series mostly up to 46 µM; also: % is scaled to controls: 0 for no effect and ±100 for the full control effect; nearly all actives have a fitted effect of over 60% in size
Outline: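 qHTS format: cells treated with library compounds in DMSO across 8 (NPC) or 11 (MIPE) concentrations. Readout after 72 hr at 37 degree celsius was CellTiter-Glo luminescence.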

[2] = test system: C33A; experiment: Primary qHTS to identify gynecologic anti-cancer compounds using libraries of approved drugs and bioactive compounds (AID 1345084); conditions: Gynecologic cancer cell panel viability, ATPlite luminescence, 48 h; series mostly up to 57.5 µM; also: % is scaled to controls: 0 for no effect and ±100 for the full control effect; nearly all actives have a fitted effect of over 55% in size
Outline: (§1)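 Five-concentration response, 48 h; readout is ATP-driven luciferase luminescence.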

[3] = test system: CASKI; experiment: as above; conditions: Gynecologic cancer cell panel viability, ATPlite luminescence, 48 h; series mostly up to 57.5 µM
Outline: as §1

[4] = test system: Es-2; experiment: as above; conditions: Gynecologic cancer cell panel viability, ATPlite luminescence, 48 h; series mostly up to 57.5 µM
Outline: as §1

[5] = test system: HeLa; experiment: as above; conditions: Gynecologic cancer cell panel viability, ATPlite luminescence, 48 h; series mostly up to 57.5 µM
Outline: as §1

[6] = test system: Hek293T; experiment: as above; conditions: Gynecologic cancer cell panel viability, ATPlite luminescence, 48 h, control line for the selectivity index; series mostly up to 57.5 µM
Outline: as §1

[7] = test system: JEG-3; experiment: as above; conditions: Gynecologic cancer cell panel viability, ATPlite luminescence, 48 h; series mostly up to 57.5 µM
Outline: as §1

[8] = test system: OV90; experiment: as above; conditions: Gynecologic cancer cell panel viability, ATPlite luminescence, 48 h; series mostly up to 57.5 µM
Outline: as §1

[9] = test system: PA-1; experiment: as above; conditions: Gynecologic cancer cell panel viability, ATPlite luminescence, 48 h; series mostly up to 57.5 µM
Outline: as §1

[10] = test system: SKOV3; experiment: as above; conditions: Gynecologic cancer cell panel viability, ATPlite luminescence, 48 h; series mostly up to 57.5 µM
Outline: as §1

[11] = test system: Tov-21-G; experiment: as above; conditions: Gynecologic cancer cell panel viability, ATPlite luminescence, 48 h; series mostly up to 57.5 µM
Outline: as §1

[12] = test system: Tov112D; experiment: as above; conditions: Gynecologic cancer cell panel viability, ATPlite luminescence, 48 h; series mostly up to 57.5 µM
Outline: as §1

[13] = Drug repurposing screens with cells derived from glioblastoma tumor samples (AID 1345199); conditions: GBM patient neurospheres viability, ATP luminescence, 48 h; also: % is scaled to controls: 0 for no effect and ±100 for the full control effect; nearly all actives have a fitted effect of over 40% in size
Outline: (§2)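 Four patient lines of CD133+ GBM neurospheres were screened at several concentrations; hits were retested in those lines plus three slower-growing GBM lines, using 48-hour treatment and ATP-based viability.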

[14] = test system: astro; experiment: as above; conditions: viability, ATP luminescence, 48 h; series mostly up to 45.9 µM
Outline: as §2

[15] = target: Nuclear receptor subfamily 1 group I member 2 (Rattus norvegicus) (UniProt Q9R1A7); experiment: qHTS assay for small molecule activators of the rat pregnane X receptor (rPXR) signaling pathway (AID 651751; call rule not given here; also: 0% is about no effect); conditions: rPXR reporter cells, luciferase (One-Glo), 24 h
[16] = qHTS assay for small molecule activators of the human pregnane X receptor (PXR) signaling pathway (AID 720659; call rule not given here; also: 0% is about no effect)
[17] = at 91.6 µM (top of the series), tumour line A
[18] = at 91.6 µM (top of the series), tumour line B
[19] = at 91.6 µM (top of the series), tumour line D
[20] = at 45.9 µM (top of the series), tumour line B
[21] = at 45.9 µM (top of the series), tumour line D
[22] = at 46 µM (top of the series), tumour line A

Nuclear receptor subfamily 1 group I member 2 (Rattus norvegicus), sequence (Q9R1A7 whole entry, looked up): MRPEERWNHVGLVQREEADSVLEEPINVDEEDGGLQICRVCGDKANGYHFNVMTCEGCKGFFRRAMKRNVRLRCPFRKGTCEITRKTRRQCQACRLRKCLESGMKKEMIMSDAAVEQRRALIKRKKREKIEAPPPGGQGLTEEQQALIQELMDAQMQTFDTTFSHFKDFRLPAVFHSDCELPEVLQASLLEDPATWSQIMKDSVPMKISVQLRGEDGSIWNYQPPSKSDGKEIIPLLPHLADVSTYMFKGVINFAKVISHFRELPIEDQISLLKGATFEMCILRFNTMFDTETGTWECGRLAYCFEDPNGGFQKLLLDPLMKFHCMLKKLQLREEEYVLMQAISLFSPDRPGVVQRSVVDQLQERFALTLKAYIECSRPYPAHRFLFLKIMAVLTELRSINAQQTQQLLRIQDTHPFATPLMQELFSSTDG

CN1CC[C@]23c4c5ccc(O)c4O[C@H]2[C@@H](O)CC[C@H]3[C@H]1C5
inactive: Potency [1] | Potency [2] | outcome [3] | Potency [4] | Potency [5] | outcome [6] | outcome [7] | Potency [8] | Potency [9] | outcome [10] | Potency [11] | Potency [12] | activity, negative = cell killing [13, 17] -29.5% | activity, negative = cell killing [13, 18] -3.58% | activity, negative = cell killing [13, 19] -23.6% | Potency [14]

CCC1(c2ccc(N)cc2)CCC(=O)NC1=O (centres undefined)
inactive: Potency [1] | Potency [2] | outcome [3] | Potency [4] | Potency [5] | outcome [6] | outcome [7] | Potency [8] | Potency [9] | outcome [10] | Potency [11] | Potency [12] | activity, negative = cell killing [13, 20] -18.5% | activity, negative = cell killing [13, 21] -18.3% | Potency [14]

CN(C)CCc1c[nH]c2cccc(OP(=O)(O)O)c12
inactive: Potency [1] | Potency [2] | outcome [3] | Potency [4] | Potency [5] | outcome [6] | outcome [7] | Potency [8] | Potency [9] | outcome [10] | Potency [11] | Potency [12] | activity, negative = cell killing [13, 17] -30.1% | activity, negative = cell killing [13, 18] -11.6% | activity, negative = cell killing [13, 19] -12.3% | Potency [14]

CC(C)=CC1C(C(=O)OCN2C(=O)C3=C(CCCC3)C2=O)C1(C)C (centres undefined)
inactive: Potency [1] | Potency [2] | outcome [3] | Potency [4] | Potency [5] | outcome [7] | Potency [8] | Potency [9] | Potency [11] | Potency [12] | activity, negative = cell killing [13, 20] -18.8% | activity, negative = cell killing [13, 21] -12.7% | Potency [14]

NC1=NC(=O)C(c2ccccc2)O1 (centres undefined)
inactive: Potency [1] | Potency [2] | outcome [3] | Potency [4] | Potency [5] | outcome [6] | outcome [7] | Potency [8] | Potency [9] | outcome [10] | Potency [11] | Potency [12] | activity, negative = cell killing [13, 20] -0.343% | activity, negative = cell killing [13, 21] -7.44% | activity, negative = cell killing [13, 22] -19.1%

Oc1ccc(Cl)cc1
inactive: Potency [1] | Potency [2] | outcome [3] | Potency [4] | Potency [5] | outcome [6] | outcome [7] | Potency [8] | Potency [9] | Potency [11] | Potency [12] | activity, negative = cell killing [13, 20] -7.37% | activity, negative = cell killing [13, 21] -24.9% | activity, negative = cell killing [13, 22] -26.5% | Potency [14] | max response [15] 5.25% | outcome [16]

O=C(O)CCCc1ccc(N(CCCl)CCCl)cc1
inactive: Potency [1] | Potency [2] | outcome [3] | Potency [4] | Potency [5] | outcome [6] | outcome [7] | Potency [8] | Potency [9] | outcome [10] | Potency [11] | Potency [12] | activity, negative = cell killing [13, 20] -11.3% | activity, negative = cell killing [13, 21] -13.2% | Potency [14] | max response [15] 4.32% and -0.624% | outcome [16]
